Experiments:
Assay in all cases: DAPPL (digital affinity profiling via proximity ligation, sequencing); 10 mM Tris-HCl pH 7.5, 50 mM NaCl, 1 mM DTT, 4% glycerol, room temperature, 30 min; GST-TFs on glutathione beads, 16-mer random dsDNA library, 0.1% formaldehyde crosslink after washing; high values mean tight binding
FLI1 = target: T1, FLI1 (Homo sapiens, UniProt Q01543 1-452); details: protein: recombinant; tags: N-terminal GST; dsDNA, one strand shown
T1 sequence: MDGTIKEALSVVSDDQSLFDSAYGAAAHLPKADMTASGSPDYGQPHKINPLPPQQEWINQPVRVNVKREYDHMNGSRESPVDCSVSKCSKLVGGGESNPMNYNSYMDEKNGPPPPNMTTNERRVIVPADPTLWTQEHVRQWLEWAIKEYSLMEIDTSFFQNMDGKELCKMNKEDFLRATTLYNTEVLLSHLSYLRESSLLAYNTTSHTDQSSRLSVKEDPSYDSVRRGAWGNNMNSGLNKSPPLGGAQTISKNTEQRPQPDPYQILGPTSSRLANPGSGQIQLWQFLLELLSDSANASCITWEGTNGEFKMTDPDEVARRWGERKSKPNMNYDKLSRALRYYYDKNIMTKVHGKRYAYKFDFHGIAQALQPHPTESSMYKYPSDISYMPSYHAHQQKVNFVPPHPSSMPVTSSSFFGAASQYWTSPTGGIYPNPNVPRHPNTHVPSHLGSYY
How it was run: (§1)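 Pools were built from human transcription factors expressed in yeast as GST fusions, captured on glutathione beads and DNA-barcoded, along with a tag-only sample. Incubation with 200 nmole of a 16-mer random double-stranded DNA library lasted 30 min at room temperature in Tris/NaCl/DTT/glycerol buffer, and was followed by washing, 0.1% formaldehyde crosslinking, proximity ligation, PCR amplification and Illumina NextSeq500 sequencing. Binding signal is the quotient of each hexamer's read frequency for a factor and its frequency for the tag-only sample.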

ELK1 = target: T2, ELK1 (Homo sapiens, UniProt P19419 1-428); details: protein: recombinant; tags: N-terminal GST; dsDNA, one strand shown
T2 sequence: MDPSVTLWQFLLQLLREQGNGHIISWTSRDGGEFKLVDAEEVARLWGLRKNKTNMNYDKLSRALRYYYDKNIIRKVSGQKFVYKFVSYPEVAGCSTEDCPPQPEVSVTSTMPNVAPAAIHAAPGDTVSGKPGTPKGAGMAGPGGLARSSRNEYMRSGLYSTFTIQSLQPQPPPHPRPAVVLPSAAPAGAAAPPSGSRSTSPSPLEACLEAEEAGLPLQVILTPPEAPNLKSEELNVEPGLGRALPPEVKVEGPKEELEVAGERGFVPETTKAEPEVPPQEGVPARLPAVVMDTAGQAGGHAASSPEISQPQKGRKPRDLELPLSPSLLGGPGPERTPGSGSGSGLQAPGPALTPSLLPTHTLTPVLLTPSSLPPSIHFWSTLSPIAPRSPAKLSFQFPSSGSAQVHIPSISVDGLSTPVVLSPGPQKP
How it was run: as §1

GABPA = target: T3, GABPA (Homo sapiens, UniProt Q06546 1-454); details: protein: recombinant; tags: N-terminal GST; dsDNA, one strand shown
T3 sequence: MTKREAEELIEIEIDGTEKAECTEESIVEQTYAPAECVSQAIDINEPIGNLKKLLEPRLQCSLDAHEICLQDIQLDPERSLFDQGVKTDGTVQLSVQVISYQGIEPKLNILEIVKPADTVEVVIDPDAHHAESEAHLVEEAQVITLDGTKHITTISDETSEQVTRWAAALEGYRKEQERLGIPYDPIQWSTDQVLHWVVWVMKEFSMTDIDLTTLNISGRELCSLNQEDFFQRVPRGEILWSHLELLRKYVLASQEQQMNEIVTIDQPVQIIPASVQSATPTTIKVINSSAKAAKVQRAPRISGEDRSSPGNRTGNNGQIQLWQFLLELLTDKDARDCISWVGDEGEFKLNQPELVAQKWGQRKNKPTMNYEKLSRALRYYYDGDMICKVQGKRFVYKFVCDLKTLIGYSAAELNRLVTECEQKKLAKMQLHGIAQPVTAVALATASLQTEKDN
How it was run: as §1

ERG = target: T4, ERG (Homo sapiens, UniProt P11308 1-479); details: protein: recombinant; tags: N-terminal GST; dsDNA, one strand shown
T4 sequence: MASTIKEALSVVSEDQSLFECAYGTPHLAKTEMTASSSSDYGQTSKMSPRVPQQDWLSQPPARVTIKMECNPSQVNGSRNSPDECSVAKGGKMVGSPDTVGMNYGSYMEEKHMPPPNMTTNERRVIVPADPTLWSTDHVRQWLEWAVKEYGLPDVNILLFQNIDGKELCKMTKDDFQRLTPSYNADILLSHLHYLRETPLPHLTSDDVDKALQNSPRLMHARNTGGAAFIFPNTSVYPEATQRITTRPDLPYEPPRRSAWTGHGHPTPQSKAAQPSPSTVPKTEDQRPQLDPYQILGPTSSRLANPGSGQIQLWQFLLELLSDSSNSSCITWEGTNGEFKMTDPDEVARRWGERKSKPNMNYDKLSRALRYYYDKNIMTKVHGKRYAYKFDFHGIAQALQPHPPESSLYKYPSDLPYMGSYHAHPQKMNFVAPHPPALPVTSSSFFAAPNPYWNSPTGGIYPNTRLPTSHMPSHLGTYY
How it was run: as §1

ELF1 = ELF1 (Homo sapiens, UniProt P32519 1-619); details: protein: recombinant; tags: N-terminal GST; dsDNA, one strand shown
How it was run: as §1

EHF = target: T5, EHF (Homo sapiens, UniProt Q9NZC4 1-300); details: protein: recombinant; tags: N-terminal GST; dsDNA, one strand shown
T5 sequence: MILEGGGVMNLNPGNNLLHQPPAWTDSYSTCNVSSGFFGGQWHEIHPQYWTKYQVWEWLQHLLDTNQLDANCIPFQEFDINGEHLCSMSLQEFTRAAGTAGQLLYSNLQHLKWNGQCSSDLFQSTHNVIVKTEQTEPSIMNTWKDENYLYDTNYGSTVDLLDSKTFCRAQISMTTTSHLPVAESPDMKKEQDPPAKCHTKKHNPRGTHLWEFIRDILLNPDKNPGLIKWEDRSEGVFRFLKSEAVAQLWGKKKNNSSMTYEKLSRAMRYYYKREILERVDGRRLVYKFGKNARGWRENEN
How it was run: as §1

SPI1 = SPI1 (Homo sapiens, UniProt P17947 1-270); details: protein: recombinant; tags: N-terminal GST; dsDNA, one strand shown
How it was run: as §1

SPIB = SPIB (Homo sapiens, UniProt Q01892 1-262); details: protein: recombinant; tags: N-terminal GST; dsDNA, one strand shown
How it was run: as §1

ELK3 = target: T6, ELK3 (Homo sapiens, UniProt P41970 1-407); details: protein: recombinant; tags: N-terminal GST; dsDNA, one strand shown
T6 sequence: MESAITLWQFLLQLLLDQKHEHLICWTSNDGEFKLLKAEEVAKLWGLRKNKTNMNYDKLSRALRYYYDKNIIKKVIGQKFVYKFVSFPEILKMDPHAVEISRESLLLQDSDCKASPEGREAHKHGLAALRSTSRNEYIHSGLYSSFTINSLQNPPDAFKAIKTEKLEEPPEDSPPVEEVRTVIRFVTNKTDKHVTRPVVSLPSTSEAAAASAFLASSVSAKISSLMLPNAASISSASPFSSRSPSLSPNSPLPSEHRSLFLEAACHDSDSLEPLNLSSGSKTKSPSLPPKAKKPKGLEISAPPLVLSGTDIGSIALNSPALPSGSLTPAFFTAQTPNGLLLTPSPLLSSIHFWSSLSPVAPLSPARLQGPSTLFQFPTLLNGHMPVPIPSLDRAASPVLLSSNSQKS
How it was run: as §1

FEV = target: T7, FEV (Homo sapiens, UniProt Q99581 1-238); details: protein: recombinant; tags: N-terminal GST; dsDNA, one strand shown
T7 sequence: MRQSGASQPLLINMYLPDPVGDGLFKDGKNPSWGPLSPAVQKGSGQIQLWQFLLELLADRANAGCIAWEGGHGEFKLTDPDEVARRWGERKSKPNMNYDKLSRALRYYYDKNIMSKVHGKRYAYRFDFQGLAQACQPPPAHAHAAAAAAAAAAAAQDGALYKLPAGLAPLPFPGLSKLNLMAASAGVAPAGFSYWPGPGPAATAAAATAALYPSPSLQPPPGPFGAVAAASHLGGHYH
How it was run: as §1

ETV5 = ETV5 (Homo sapiens, UniProt P41161 1-510); details: protein: recombinant; tags: N-terminal GST; dsDNA, one strand shown
How it was run: as §1

HSF1 = HSF1 (Homo sapiens, UniProt Q00613 1-529); details: protein: recombinant; tags: N-terminal GST; chain copies: 3; dsDNA, one strand shown
How it was run: as §1

SPIC = target: T8, SPIC (Homo sapiens, UniProt Q8N5J4 1-248); details: protein: recombinant; tags: N-terminal GST; dsDNA, one strand shown
T8 sequence: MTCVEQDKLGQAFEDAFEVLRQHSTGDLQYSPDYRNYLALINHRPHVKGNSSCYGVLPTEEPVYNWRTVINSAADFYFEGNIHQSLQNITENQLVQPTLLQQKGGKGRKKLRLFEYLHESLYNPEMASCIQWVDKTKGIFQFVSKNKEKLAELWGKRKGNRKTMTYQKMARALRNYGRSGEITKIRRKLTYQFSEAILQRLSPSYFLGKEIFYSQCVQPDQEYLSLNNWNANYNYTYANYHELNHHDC
How it was run: as §1

ELF4 = ELF4 (Homo sapiens, UniProt Q99607 1-663); details: protein: recombinant; tags: N-terminal GST; dsDNA, one strand shown
How it was run: as §1

ELK4 = target: T9, ELK4 (Homo sapiens, UniProt P28324-2 1-405); details: protein: recombinant; tags: N-terminal GST; dsDNA, one strand shown
T9 sequence: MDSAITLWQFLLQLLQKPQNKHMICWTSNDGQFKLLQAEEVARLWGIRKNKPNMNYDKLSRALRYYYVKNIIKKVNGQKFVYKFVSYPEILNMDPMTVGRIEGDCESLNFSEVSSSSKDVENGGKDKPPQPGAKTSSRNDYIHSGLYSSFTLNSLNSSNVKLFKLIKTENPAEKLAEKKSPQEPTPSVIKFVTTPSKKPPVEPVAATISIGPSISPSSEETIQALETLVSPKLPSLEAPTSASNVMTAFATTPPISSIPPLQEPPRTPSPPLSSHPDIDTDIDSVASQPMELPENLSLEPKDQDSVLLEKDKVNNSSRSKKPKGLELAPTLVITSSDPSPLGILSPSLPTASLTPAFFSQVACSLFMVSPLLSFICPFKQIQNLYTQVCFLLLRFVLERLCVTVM
How it was run: as §1

ETV2 = target: T10, ETV2 (Homo sapiens, UniProt O00321 1-342); details: protein: recombinant; tags: N-terminal GST; dsDNA, one strand shown
T10 sequence: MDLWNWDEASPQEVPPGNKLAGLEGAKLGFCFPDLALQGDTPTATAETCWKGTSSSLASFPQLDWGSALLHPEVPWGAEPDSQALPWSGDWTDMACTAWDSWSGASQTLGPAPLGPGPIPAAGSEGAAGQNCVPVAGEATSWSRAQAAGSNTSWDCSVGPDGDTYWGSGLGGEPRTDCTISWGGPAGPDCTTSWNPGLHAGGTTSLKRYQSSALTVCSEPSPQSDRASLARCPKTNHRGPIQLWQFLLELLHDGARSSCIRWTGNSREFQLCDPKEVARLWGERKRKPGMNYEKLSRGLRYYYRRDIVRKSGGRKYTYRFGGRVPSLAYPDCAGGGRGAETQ
How it was run: as §1

ELF3 = target: T11, ELF3 (Homo sapiens, UniProt P78545 1-371); details: protein: recombinant; tags: N-terminal GST; dsDNA, one strand shown
T11 sequence: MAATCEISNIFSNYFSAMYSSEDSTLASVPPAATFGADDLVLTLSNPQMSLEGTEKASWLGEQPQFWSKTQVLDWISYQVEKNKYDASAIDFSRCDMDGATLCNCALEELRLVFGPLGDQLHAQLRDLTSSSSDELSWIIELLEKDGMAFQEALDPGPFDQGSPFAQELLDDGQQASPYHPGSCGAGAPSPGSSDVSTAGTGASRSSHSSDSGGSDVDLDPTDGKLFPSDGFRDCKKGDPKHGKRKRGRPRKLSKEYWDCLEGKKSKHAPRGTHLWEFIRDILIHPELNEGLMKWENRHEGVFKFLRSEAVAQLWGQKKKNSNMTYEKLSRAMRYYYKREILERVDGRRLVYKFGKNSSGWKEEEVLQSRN
How it was run: as §1

CRX = CRX (Homo sapiens, UniProt O43186 1-299); details: protein: recombinant; tags: N-terminal GST; dsDNA, one strand shown
How it was run: as §1

ETV1 = ETV1 (Homo sapiens, UniProt P50549 1-477); details: protein: recombinant; tags: N-terminal GST; dsDNA, one strand shown
How it was run: as §1

CRX, sequence (O43186 whole entry): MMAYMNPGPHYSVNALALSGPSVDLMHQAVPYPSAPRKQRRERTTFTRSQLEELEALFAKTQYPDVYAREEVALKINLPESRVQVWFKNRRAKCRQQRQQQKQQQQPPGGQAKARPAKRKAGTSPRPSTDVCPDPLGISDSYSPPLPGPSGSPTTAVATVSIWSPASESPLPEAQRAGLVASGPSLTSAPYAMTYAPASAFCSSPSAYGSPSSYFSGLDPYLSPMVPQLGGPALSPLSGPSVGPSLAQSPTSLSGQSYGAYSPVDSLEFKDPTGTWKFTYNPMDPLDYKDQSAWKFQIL
ELF1, sequence (P32519 whole entry): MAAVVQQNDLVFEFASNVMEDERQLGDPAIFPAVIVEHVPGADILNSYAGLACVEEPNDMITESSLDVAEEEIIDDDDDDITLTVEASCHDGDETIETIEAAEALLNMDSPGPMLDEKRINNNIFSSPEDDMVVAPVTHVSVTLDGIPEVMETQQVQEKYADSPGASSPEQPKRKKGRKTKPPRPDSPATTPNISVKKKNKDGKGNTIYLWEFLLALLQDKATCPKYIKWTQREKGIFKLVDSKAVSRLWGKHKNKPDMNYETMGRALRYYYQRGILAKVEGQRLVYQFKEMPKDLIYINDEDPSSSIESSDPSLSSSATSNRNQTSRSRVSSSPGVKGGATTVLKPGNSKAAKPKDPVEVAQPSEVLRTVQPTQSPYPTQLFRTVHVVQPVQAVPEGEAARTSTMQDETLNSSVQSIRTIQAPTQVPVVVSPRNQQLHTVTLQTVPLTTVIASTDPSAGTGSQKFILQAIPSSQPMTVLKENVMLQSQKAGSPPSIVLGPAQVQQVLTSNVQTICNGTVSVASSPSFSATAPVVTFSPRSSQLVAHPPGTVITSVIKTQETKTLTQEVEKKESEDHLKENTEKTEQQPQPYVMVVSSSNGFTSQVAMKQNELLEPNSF
ETV5, sequence (P41161 whole entry): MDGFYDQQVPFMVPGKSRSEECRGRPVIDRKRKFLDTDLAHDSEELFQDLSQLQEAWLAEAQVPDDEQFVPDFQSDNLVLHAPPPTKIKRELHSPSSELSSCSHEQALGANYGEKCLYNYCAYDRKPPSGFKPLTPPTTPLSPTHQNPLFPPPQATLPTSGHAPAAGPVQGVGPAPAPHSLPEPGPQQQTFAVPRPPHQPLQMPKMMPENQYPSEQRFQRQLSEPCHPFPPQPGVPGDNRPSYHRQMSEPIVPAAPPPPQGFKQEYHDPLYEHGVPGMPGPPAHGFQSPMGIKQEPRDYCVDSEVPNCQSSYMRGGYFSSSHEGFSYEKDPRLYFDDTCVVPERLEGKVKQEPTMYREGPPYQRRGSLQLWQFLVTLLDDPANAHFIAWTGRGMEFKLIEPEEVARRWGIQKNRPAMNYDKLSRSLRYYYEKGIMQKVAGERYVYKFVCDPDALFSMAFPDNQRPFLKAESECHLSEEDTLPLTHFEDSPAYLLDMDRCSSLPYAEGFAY
ETV1, sequence (P50549 whole entry): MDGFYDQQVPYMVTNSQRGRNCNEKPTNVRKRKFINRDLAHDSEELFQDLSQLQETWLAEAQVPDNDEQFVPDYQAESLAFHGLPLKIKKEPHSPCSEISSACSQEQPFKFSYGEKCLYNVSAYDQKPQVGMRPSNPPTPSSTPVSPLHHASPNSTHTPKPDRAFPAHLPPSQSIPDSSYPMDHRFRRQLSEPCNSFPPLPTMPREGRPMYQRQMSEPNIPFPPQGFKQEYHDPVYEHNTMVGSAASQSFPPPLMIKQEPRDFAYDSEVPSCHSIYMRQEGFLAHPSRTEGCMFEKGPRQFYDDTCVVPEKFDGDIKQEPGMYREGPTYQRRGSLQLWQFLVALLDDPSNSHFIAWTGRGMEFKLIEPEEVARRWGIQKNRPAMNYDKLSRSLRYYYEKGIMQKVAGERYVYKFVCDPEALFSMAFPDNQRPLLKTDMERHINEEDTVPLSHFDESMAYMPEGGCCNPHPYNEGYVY
HSF1, sequence (Q00613 whole entry): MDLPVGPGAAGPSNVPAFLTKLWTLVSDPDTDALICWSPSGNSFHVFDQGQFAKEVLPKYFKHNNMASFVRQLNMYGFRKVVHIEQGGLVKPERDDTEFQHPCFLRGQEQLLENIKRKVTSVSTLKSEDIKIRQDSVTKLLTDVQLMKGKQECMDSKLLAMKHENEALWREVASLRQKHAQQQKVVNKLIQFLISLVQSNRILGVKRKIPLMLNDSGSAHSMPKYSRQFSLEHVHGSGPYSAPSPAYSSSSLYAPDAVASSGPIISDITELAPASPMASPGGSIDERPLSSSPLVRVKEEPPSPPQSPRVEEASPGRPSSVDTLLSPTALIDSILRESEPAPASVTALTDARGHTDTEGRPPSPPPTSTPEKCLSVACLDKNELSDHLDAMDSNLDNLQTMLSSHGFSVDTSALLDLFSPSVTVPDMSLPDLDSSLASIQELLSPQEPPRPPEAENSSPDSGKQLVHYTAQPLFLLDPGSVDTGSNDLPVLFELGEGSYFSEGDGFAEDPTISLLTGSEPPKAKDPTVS
ELF4, sequence (Q99607 whole entry): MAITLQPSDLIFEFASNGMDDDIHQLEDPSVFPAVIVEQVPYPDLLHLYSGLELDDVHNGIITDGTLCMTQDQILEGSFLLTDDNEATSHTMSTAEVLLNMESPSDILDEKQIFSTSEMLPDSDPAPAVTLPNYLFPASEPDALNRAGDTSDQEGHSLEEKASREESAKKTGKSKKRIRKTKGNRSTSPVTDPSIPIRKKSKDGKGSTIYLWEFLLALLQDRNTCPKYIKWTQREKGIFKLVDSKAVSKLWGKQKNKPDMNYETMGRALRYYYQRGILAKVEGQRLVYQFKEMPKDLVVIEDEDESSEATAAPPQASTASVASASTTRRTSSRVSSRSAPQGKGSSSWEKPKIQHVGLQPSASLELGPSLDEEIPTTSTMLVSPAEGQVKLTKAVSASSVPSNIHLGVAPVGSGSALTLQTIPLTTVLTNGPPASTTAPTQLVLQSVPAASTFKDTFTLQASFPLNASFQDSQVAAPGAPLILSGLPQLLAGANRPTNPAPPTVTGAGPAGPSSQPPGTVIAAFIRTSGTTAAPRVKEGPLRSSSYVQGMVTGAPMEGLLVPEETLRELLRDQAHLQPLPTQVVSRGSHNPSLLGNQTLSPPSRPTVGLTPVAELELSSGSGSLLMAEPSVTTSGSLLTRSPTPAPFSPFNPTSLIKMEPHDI
SPIB, sequence (Q01892 whole entry): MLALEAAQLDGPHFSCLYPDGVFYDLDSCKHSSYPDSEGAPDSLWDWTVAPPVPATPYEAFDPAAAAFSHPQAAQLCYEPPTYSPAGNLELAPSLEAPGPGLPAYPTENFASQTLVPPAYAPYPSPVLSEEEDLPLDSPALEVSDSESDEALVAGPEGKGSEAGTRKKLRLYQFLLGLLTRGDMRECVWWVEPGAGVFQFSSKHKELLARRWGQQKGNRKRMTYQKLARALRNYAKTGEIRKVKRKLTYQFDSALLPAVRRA

## ATTCCA
FLI1
  binding signal: 1.17 fold enrichment (6-mer frequency, TF over GST control)
ELK1
  binding signal: 1.1 fold enrichment (6-mer frequency, TF over GST control)
GABPA
  binding signal: 1.16 fold enrichment (6-mer frequency, TF over GST control)
ERG
  binding signal: 1.14 fold enrichment (6-mer frequency, TF over GST control)
ELF1
  binding signal: 1.22 fold enrichment (6-mer frequency, TF over GST control)
EHF
  binding signal: 1.13 fold enrichment (6-mer frequency, TF over GST control)
SPI1
  binding signal: 1.16 fold enrichment (6-mer frequency, TF over GST control)
SPIB
  binding signal: 1.1 fold enrichment (6-mer frequency, TF over GST control)
ELK3
  binding signal: 1.25 fold enrichment (6-mer frequency, TF over GST control)
FEV
  binding signal: 1.07 fold enrichment (6-mer frequency, TF over GST control)
ETV5
  binding signal: 1.18 fold enrichment (6-mer frequency, TF over GST control)
HSF1
  binding signal: 2.28 fold enrichment (6-mer frequency, TF over GST control)
SPIC
  binding signal: 1.14 fold enrichment (6-mer frequency, TF over GST control)
ELF4
  binding signal: 1.25 fold enrichment (6-mer frequency, TF over GST control)
ELK4
  binding signal: 1.19 fold enrichment (6-mer frequency, TF over GST control)
ETV2
  binding signal: 1.25 fold enrichment (6-mer frequency, TF over GST control)
ELF3
  binding signal: 1.04 fold enrichment (6-mer frequency, TF over GST control)
CRX
  binding signal: 1.58 fold enrichment (6-mer frequency, TF over GST control)
ETV1
  binding signal: 1.11 fold enrichment (6-mer frequency, TF over GST control)

Source: publication PMC7862700, “An all-to-all approach to the identification of sequence-specific readers for epigenetic DNA modifications on cytosine”
